Assay results: PubChem BioAssay (Tox21)
Records with an inconclusive call do not appear. Active and inactive are the calls of the source. Unless noted, the call rests on the fitted dose curve; in most records, active means well fitted curve in the direction sought with a large enough effect in the repeat runs; inconclusive means weak or mixed curves; inactive means no such curve, though single readings can be large; an effect the other way counts as inactive or inconclusive.

Assays:
[1] = qHTS assay to identify small molecule antagonists of the estrogen related receptor (ERR) signaling pathway from Tox21 library - cell viability counter screen (AID 1224834); further: nearly all actives have a fitted effect of over 30% in size; further: potency means the concentration at half of the fitted maximal effect
Procedure, shortened: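 CellTiter-Fluor fluorescence measured; ERR cells; 17.5 h compound incubation at 37 C; 30 min reagent step.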

[2] = target: Luciferin 4-monooxygenase (Photinus pyralis) (UniProt P08659); assay: qHTS assay to identify small molecule inhibitors of firefly luciferase (AID 1224835); further: nearly all actives have a fitted effect of over 25% in size; further: potency means the concentration at half of the fitted maximal effect
Sequence of Luciferin 4-monooxygenase (Photinus pyralis) (P08659 whole entry, looked up): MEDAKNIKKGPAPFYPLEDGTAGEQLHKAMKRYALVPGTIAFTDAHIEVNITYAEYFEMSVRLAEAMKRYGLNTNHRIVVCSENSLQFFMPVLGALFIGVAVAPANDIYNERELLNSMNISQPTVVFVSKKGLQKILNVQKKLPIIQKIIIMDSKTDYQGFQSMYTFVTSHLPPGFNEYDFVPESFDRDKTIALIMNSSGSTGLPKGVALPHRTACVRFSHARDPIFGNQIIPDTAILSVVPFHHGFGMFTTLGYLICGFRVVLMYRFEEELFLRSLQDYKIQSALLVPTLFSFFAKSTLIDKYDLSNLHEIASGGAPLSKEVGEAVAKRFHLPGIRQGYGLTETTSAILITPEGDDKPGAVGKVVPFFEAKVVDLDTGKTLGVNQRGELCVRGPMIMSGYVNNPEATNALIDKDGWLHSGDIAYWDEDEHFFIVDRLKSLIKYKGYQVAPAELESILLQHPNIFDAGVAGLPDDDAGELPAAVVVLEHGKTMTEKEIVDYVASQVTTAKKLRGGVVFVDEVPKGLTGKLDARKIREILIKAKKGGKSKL
Procedure, shortened: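 Quantitative HTS format; KM concentrations of both substrates. Purified P. pyralis FLuc activity quantified from luminescence images.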

[3] = qHTS assay to identify small molecule agonists of the constitutive androstane receptor (CAR) signaling pathway - cell viability counter screen (AID 1224836); further: nearly all actives have a fitted effect of over 45% in size; further: potency means the concentration at half of the fitted maximal effect; on viability change, negative = cytotoxic: series mostly up to about 92 µM
Procedure, shortened: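 Fluorescence from CellTiter-Fluor indicates live cells after 23 h exposure. The human hepatoma line expresses hCAR and a CYP2B6-2.2kb reporter. Incubation medium contains 0.75 uM PK11195 (final).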

[4] = qHTS assay to identify small molecule antagonists of the constitutive androstane receptor (CAR) signaling pathway - cell viability counter screen (AID 1224837); further: nearly all actives have a fitted effect of over 45% in size; further: potency means the concentration at half of the fitted maximal effect; on activity change, negative = cytotoxicity: series mostly up to about 92 µM
Procedure, shortened: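 Using CellTiter-Fluor, viability is scored in HepG2 cells stably carrying hCAR and a 2.2kb CYP2B6 reporter after 23 hr compound exposure across 15 concentrations, with CITCO present at 50 nM.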

[5] = target: Nuclear receptor subfamily 1 group I member 3 (Homo sapiens) (UniProt Q14994); assay: qHTS assay to identify small molecule antagonists of the constitutive androstane receptor (CAR) signaling pathway (AID 1224838);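 further: HepG2 cells stably expressing hCAR with CYP2B6 luciferase reporter stimulated by CITCO; nearly all actives have a fitted effect of over 40% in size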
Sequence of Nuclear receptor subfamily 1 group I member 3 (Homo sapiens) (Q14994 whole entry, looked up): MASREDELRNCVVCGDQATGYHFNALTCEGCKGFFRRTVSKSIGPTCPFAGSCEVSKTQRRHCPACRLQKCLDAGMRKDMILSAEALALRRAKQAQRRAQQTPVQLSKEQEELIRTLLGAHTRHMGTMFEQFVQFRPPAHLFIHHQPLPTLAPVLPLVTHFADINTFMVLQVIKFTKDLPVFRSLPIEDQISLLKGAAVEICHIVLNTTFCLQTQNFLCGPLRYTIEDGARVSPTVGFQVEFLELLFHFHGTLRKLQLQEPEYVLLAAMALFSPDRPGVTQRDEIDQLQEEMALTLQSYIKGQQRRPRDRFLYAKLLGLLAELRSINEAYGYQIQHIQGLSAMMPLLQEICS
Procedure, shortened: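 Reporter luminescence was quantified after 24 h exposure of hCAR/CYP2B6-2.2kb double-stable HepG2 cells to compounds at 15 concentrations in the presence of 50 nM CITCO final.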

[6] = target: Nuclear receptor subfamily 1 group I member 3 (Homo sapiens) (UniProt Q14994); assay: qHTS assay to identify small molecule agonists of the constitutive androstane receptor (CAR) signaling pathway (AID 1224839); further: nearly all actives have a fitted effect of over 15% in size; further: potency means the concentration at half of the fitted maximal effect;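 on activation: HepG2 cells stably carrying human CAR and a CYP2B6 luciferase reporter; series mostly up to about 92 µM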
Procedure, shortened: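 Stable hCAR/CYP2B6-2.2kb HepG2 line in DMEM with 10% FBS; compounds (15 concentrations) and 0.75 uM PK11195 final, 24 h at 37 C/5% CO2, then ONE-Glo luminescence after 30 min.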

[7] = qHTS assay to identify small molecule antagonists of the estrogen related receptor signaling pathway with the pleiotropic PPARgamma coactivator (PGC) from Tox21 10K library - cell viability counter screen (AID 1224840; active means well fitted cell-killing curve with a large enough effect in the repeat runs, not every such curve was filed as active; further: nearly all actives have a fitted effect of over 40% in size)
Procedure, shortened: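 Here the PGC/ERR cells serve as a cytotoxicity control: they are exposed to compounds for 17.5 hours at 37 C, and live-cell signal is quantified using CellTiter-Fluor fluorescence.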

[8] = qHTS assay to identify small molecule agonists of the estrogen related receptor signaling pathway with the pleiotropic PPARgamma coactivator (PGC) (AID 1224823)
Procedure, shortened: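 Cell-based luciferase assay in the NTP-supplied PGC/ERR line, 2,000 cells/well; 18 h compound exposure at 37 C, luminescence after One-Glo.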

[9] = qHTS assay to identify small molecule antagonists of the estrogen related receptor signaling pathway with the pleiotropic PPARgamma coactivator (PGC) from Tox21 10K library (AID 1224841; call rule not given here; further: series mostly up to about 92 µM; actives are mostly falling curves and most rising ones were filed inactive; nearly all actives have a fitted effect of over 50% in size)
Procedure, shortened: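 Each well held 2,000 PGC/ERR cells, pre-incubated six hours (37 C, 5% CO2). Test substances in DMSO were added by pin tool and left for 18 h at 37 C before luciferase detection by One-Glo.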

[10] = qHTS assay to identify small molecule agonists of the estrogen related receptor signaling pathway with the pleiotropic PPARgamma coactivator (PGC) from Tox21 10K library (AID 1224842); further: nearly all actives have a fitted effect of over 15% in size
Procedure, shortened: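 PGC/ERR reporter cells (NTP line) were seeded 2,000 per well, rested 6 h at 37 C/5% CO2, then pin-dosed with compounds in DMSO for 18 h at 37 C; luciferase read by One-Glo luminescence after 30 min at room temperature.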
On the % scale 0 is the no-effect control and ±100 the full control effect.

NS(=O)(=O)c1ccc(NC(=O)CCC(=O)O)cc1
inactive: Potency [1] | Potency [2] | Potency [3] | Potency [4] | outcome [5] | Potency [6] | outcome [7]

FC(F)(F)c1ccccc1-n1ccnc1
inactive: Potency [1] | Potency [2] | Potency [3] | Potency [4] | outcome [5] | Potency [6] | outcome [7]

C=C(C)C1CCC(C)(O)CC1 (configuration not stated)
inactive: Potency [1] | Potency [2] | Potency [3] | Potency [4] | outcome [5] | Potency [6] | outcome [7]

NCCS
inactive: outcome [8] | Potency [2] | Potency [3] | Potency [4] | outcome [7] | Potency [9] | outcome [10]

CC1(C)S[C@@H]2[C@H](N=CN3CCCCCC3)C(=O)N2[C@H]1C(=O)O
inactive: Potency [1] | Potency [2] | Potency [3] | Potency [4] | outcome [5] | Potency [6] | outcome [7]

COCCc1ccc(OCC2CO2)cc1 (configuration not stated)
inactive: Potency [1] | Potency [2] | Potency [3] | Potency [4] | outcome [5] | Potency [6] | outcome [7]

O=C(O)Cc1cn(-c2ccccc2)nc1-c1ccc(Cl)cc1
inactive: Potency [1] | Potency [2] | Potency [3] | Potency [4] | outcome [5] | Potency [6] | outcome [7]

COC(=O)[C@@H]1[C@H]2C[C@H]3c4[nH]c5ccccc5c4CCN3C[C@@H]2CC[C@@H]1O
inactive: outcome [8] | Potency [1] | Potency [2] | Potency [3] | Potency [4] | outcome [5] | outcome [7] | Potency [9] | outcome [10]

CCCOC(OCCC)OCCC
inactive: Potency [1] | Potency [2] | Potency [3] | Potency [4] | outcome [5] | Potency [6] | outcome [7] | Potency [9] | outcome [10]

CCC(C)NC(N)=O (configuration not stated)
inactive: Potency [1] | Potency [2] | Potency [3] | Potency [4] | outcome [5] | Potency [6] | outcome [7]

O=C(O)CCSSCCC(=O)O
inactive: Potency [1] | Potency [2] | Potency [3] | Potency [4] | outcome [5] | Potency [6] | outcome [7]

CC(CO)c1ccccc1 (configuration not stated)
inactive: Potency [1] | Potency [2] | Potency [3] | Potency [4] | outcome [5] | Potency [6] | outcome [7]

CCN1CCc2nc(N)oc2CC1
inactive: Potency [1] | Potency [2] | Potency [3] | Potency [4] | outcome [5] | Potency [6] | outcome [7]

C=COCCOCCOCCOC=C
inactive: Potency [1] | Potency [2] | Potency [3] | Potency [4] | outcome [5] | Potency [6] | outcome [7]

CC(C)N(c1ccccc1)C(C)C
inactive: Potency [1] | Potency [2] | Potency [3] | Potency [4] | outcome [5] | Potency [6] | outcome [7]

CCN(CC)CC(=O)Nc1c(C)cccc1C
inactive: outcome [8] | Potency [1] | Potency [3] | outcome [7] | Potency [9] | outcome [10]

Cc1ccc(C=O)cc1C
inactive: Potency [1] | Potency [2] | Potency [3] | Potency [4] | outcome [5] | Potency [6] | outcome [7]

CN1CCN(CC(=O)N2c3ccccc3C(=O)Nc3cccnc32)CC1
inactive: outcome [8] | viability change, negative = cytotoxic [3] -1.77% [at 8.39 µM] | activity change, negative = cytotoxicity [4] 7.37% [at 8.39 µM] | activity, negative = inhibition [5] -1.39% [at 8.39 µM] | activation [6] -1% [at 8.39 µM] | viability change, negative = cytotoxic [7] 8.41% [at 8.39 µM] | activity, negative = inhibition [9] 2.2% [at 8.39 µM] | activation [10] 0.61% [at 8.39 µM]

O=S(=O)(O)c1ccc2cc(O)c(S(=O)(=O)O)cc2c1
inactive: Potency [1] | Potency [2] | Potency [3] | Potency [4] | outcome [5] | Potency [6] | outcome [7]

Cc1cccc(C)c1OCC(C)N (configuration not stated)
inactive: outcome [8] | Potency [1] | Potency [2] | Potency [3] | Potency [4] | outcome [5] | Potency [6] | outcome [7] | Potency [9] | outcome [10]

CC(=O)CCCCn1c(=O)c2c(ncn2C)n(C)c1=O
inactive: outcome [8] | Potency [1] | Potency [2] | Potency [3] | Potency [4] | outcome [7] | Potency [9] | outcome [10]

COc1ccc2c(c1OC)C(=O)O[C@@H]2[C@H]1c2c(cc3c(c2OC)OCO3)CCN1C
inactive: outcome [8] | outcome [5] | Potency [9] | outcome [10]
active: Potency [1] 11.9 µM | Potency [3] 8.41 µM | Potency [4] 10.6 µM

CCCCCCCCCC(C)=O
inactive: Potency [1] | Potency [2] | Potency [3] | Potency [4] | outcome [5] | Potency [6] | outcome [7]

COc1ccc(C2CNC(=O)C2)cc1OC1CCCC1 (configuration not stated)
inactive: outcome [8] | Potency [2] | Potency [3] | Potency [4] | outcome [7] | Potency [9] | outcome [10]

CC(=O)c1ccc2c(c1)Cc1ccccc1-2
active: Potency [2] 25.2 µM | Potency [6] 54.5 µM
inactive: Potency [1] | Potency [3] | Potency [4] | outcome [5] | outcome [7]

OCCC(F)(F)C(F)(F)C(F)(F)C(F)(F)C(F)(F)C(F)(F)C(F)(F)C(F)(F)F
inactive: Potency [1] | Potency [2] | Potency [3] | Potency [4] | outcome [5] | Potency [6] | outcome [7] | Potency [9]

O=C(NCCN1CCOCC1)c1ccc(Cl)cc1
inactive: outcome [8] | Potency [2] | Potency [3] | outcome [5] | Potency [6] | outcome [7] | Potency [9] | outcome [10]

Cc1ccc2c(c1)OCC(=O)CO2
inactive: Potency [1] | Potency [2] | Potency [3] | Potency [4] | outcome [5] | Potency [6] | outcome [7] | Potency [9]
